Assay results reported in the supplement of paper PMC6555819.

How the values were obtained:
Assay in all cases: PBM binding z-score (relative to random genomic background probes); higher = stronger binding; sequences stand for … in GC…GCGATTGACAGCGTAGAATGAAGG
[1] = test system: RARb homodimer (NR concentration 270 nM)
Outline: (§1)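 Ligand-free nuclear receptor dimers were applied to custom Agilent 4×180K protein-binding microarrays whose double-stranded probes carried direct-repeat seeds, single-nucleotide variants, half-site ablations and random human genomic background sequences in 34-nt variable regions. Incubation lasted 1 h. Binding z-scores were computed against the random background probes from regression-normalized fluorescence.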

[2] = test system: RARg:RXRa (NR concentration 270 nM, RXRa partner concentration 90 nM)
Outline: as §1

[3] = test system: RARg homodimer (NR concentration 270 nM)
Outline: as §1

[4] = test system: RXRa DBDmut IVT, anti-RXR (DBD mutation: RXRa K156A/R161A, NR concentration 90 nM)
Outline: as §1

[5] = test system: RXRa homodimer (NR concentration 180 nM)
Outline: as §1

[6] = test system: THRa:RXRa (NR concentration 90 nM, RXRa partner concentration 90 nM)
Outline: as §1

[7] = test system: THRa homodimer (NR concentration 90 nM)
Outline: as §1

[8] = test system: VDR homodimer (NR concentration 270 nM)
Outline: as §1

Sequence | PBM binding z-score [1] | PBM binding z-score [2] | PBM binding z-score [3] | PBM binding z-score [4] | PBM binding z-score [5] | PBM binding z-score [6] | PBM binding z-score [7] | PBM binding z-score [8]
ATCGAAAGGTCGACGAGTTGAGTATACACCGTTT | 2.63 | 3.88 | 4.05 | 1.46 | 4.2 | 2.24 | -0.136 | 2.1
ATCTGTAGGTTATCGGGTCATTCAGTTTGCGCAT | 3.19 | 3.59 | 2.78 | 1.68 | 3.48 | 3.36 | 3.04 | 3.95
TAGCCTAGGTCATTCAGGGGCCAGAATAGAAAGC | 3.56 | 5.97 | 4.58 | 2.09 | 3.18 | 3.54 | 0.459 | 1.19
CCTAGATGGTCAGGAGGTCACACACCGGATATGA | 4.09 | 5.06 | 4.28 | 0.392 | 4.73 | 3.5 | 2.26 | 2.68
CCTCGGAGGACAGAAGGTCAGATCTGTCCGCTTT | 3.49 | 3.26 | 3.53 | 0.421 | 2.01 | 2.25 | 0.0201 | 0.21
CTATGTAGGTTAAGGGGGTCATTCTGTTTGAAAG | 3.79 | 4.83 | 3.82 | 2.56 | 5.51 | 3.69 | 2.09 | 4.58
CGAATTAGGTCACCAGGACAGTGAAGAGGTTGGA | 3.77 | 4.66 | 5.28 | 1.56 | 3.42 | 3.98 | 2.96 | 0.575
CTATGTAGGTTAAGGGGGTCATACAGTTTGAAAG | 3.95 | 5.39 | 4.06 | 2.32 | 6.26 | 4 | 2 | 5.41
CCGAGTGGGTTACGAGGGGGCATTCAGTGCGAAT | 1.94 | 2.95 | 2.18 | 1.09 | 1.75 | 3.72 | 0.652 | 3.43
CGTCCAAGGTCAAGGTGAGTGAAAGAGACTCGAA | 3.64 | 5.92 | 6.65 | 3.37 | 6.02 | 3.8 | 2.86 | 1.94
AGTCAAAGTTCTTCTAGGTAACGTAAGATATGCT | 0.172 | 0.404 | 0.586 | 1.41 | -0.133 | 1.71 | 0.292 | 0.746
CCTGCTAGTTCAATGGTCAGCTAAAGCAGCTCGC | 1.18 | 0.412 | 0.679 | 2.42 | 0.154 | 0.222 | -0.395 | 0.706
TAGCCTAGGTCCTTCAGGGGCCAGTATAGAAAGC | 0.357 | 0.825 | 0.108 | -1.03 | -0.259 | 0.402 | -0.799 | -0.422
CCTGCTAGGTCAATGGTCAGCTAAAGCAGCTCGC | 3.08 | 3.62 | 4.47 | 1.7 | 2.3 | 2.29 | 0.588 | 0.186
CTATGTAGCTTAAGGGGGTCATTCAGTTTGAAAG | 3.58 | 4.42 | 3.15 | 2.56 | 5.27 | 3.69 | 2.41 | 6.05
CCTAGTAGGTTATGGGGCATTCAGGCAACGGTGA | 0.8 | 0.878 | 0.852 | -0.581 | 0.835 | 0.719 | 0.289 | 0.0809
CGAACTAGGTCAAAGGATAGTGAAAGGCGACGTA | 2.35 | 3.47 | 4.16 | 1.28 | 2.85 | 2.22 | 0.17 | 0.124
ATATGTAGGTTCCATCCGGGTCATTCAGGCTATG | 2.11 | 1.65 | 1.19 | 0.91 | 2.18 | 3.44 | 2.32 | 2.91
ATATGTAGGTTAGGGTCATCCAGAAAGTAGGGAA | 3.38 | 4.31 | 3.5 | 2.19 | 5.6 | 4.15 | 3.73 | 3.58

Sequence | PBM binding z-score [1] | PBM binding z-score [2] | PBM binding z-score [3] | PBM binding z-score [4] | PBM binding z-score [5] | PBM binding z-score [6] | PBM binding z-score [7] | PBM binding z-score [8]
TCGAGTAGGTTACGAGGGCATTCAGGGATGAAGA | 1.43 | 1.55 | 1.13 | 0.248 | 1.58 | 3.1 | 0.0603 | 1.27
CGTCAAAGTTCAAGGTAATGTAACAGAAAGCAGC | 4.04 | 5.25 | 6.13 | 4.23 | 4.26 | 2.88 | 0.964 | 3.14
ATATGGAGGTTAGCTGGGGTCATTCAGACTAGGC | 4.32 | 4.94 | 3.85 | 2.22 | 6.26 | 5.44 | 3.66 | 5.52
CCGAGTAGGTTACGAGGGGGCATTCAATGCGAAT | 1.91 | 3.12 | 2.47 | 1.05 | 2.2 | 3.78 | 0.33 | 2.09
CTATGTAGGTTAAGTGGGTCATTCAGTTTGAAAG | 2.4 | 1.97 | 1.95 | 0.703 | 1.73 | 1.97 | 0.347 | 2.29
AGTCAAAGTTCACTAGGCAACGTAAGATTCAGCT | 3.63 | 4.84 | 5.8 | 4.16 | 3.89 | 1.4 | -0.365 | 3.61
CCTACTGGGCCAAAGGTCATAGATTCCAATGCTC | 4.32 | 5.69 | 4.78 | 1.1 | 6.28 | 3.22 | 0.866 | 2.27
CCGACTTGGGCAAAGGTTACCATACTCAGTACGA | 1.87 | 2.04 | 1.01 | 0.535 | 2.45 | 1.39 | -0.0972 | 0.0256
CAATCTAGGTCAAAGGTCAAAGTCGAGCCAACCA | 5.31 | 8.93 | 7.21 | 2.92 | 10.3 | 4.99 | 2.3 | 2.73
CCTACTGGGCCAAGGTCTTTGATCAGTCAAAGCA | 0.263 | -0.131 | -0.0886 | -1 | -0.568 | 0.0825 | -0.301 | -0.659
TCTAGTTGGTCACGGGGGTCACACACGACGGGTA | 4.5 | 6.36 | 5.7 | 2.07 | 6.5 | 4.03 | 3.01 | 4.15
ATATGTAGGTTAGCTGGGGTCATTCCGACTAGGC | 3.77 | 4.05 | 2.78 | 1.93 | 5.24 | 4.98 | 3.21 | 5.2
CAAACTAGGTCACAGAGGTCAACGTCCGTGCGTA | 5.75 | 7.28 | 8.09 | 3.2 | 7.63 | 4.9 | 3.25 | 5.58
CGAACTAGGTCAAAGGACAGTGGAAGGCGACGTA | 3.07 | 3.62 | 4.31 | 1.4 | 2.94 | 2.5 | 0.274 | 0.241
CGACCTAGGTCACCAGGACAGTGAAGAGGTTGGA | 3.51 | 5.3 | 5.83 | 1.6 | 3.92 | 3.44 | 1.53 | 0.503
TCAGATAGGTAAAGGTGAAAGTCGAACGATATGA | 1.76 | 1.57 | 1.27 | 0.734 | 2.33 | 1.33 | -0.218 | -0.344
ATCGAAAGGTCGTGAGGTGTGTATACAGAAAGGC | 2.68 | 4.5 | 4.17 | 1.67 | 4.81 | 2.44 | -0.109 | 1.16
CCTACAGGGCCAAAGGTCATTGATTCCAATGCTC | 4.75 | 6.13 | 5.66 | 1.95 | 7.35 | 3.46 | 0.651 | 2.73
CCATGTAGGTTAAGGGGGTCATTCAGTTTGAAAG | 4.05 | 5.03 | 3.85 | 2.37 | 5.74 | 3.87 | 2.67 | 6.01

Sequence | PBM binding z-score [1] | PBM binding z-score [2] | PBM binding z-score [3] | PBM binding z-score [4] | PBM binding z-score [5] | PBM binding z-score [6] | PBM binding z-score [7] | PBM binding z-score [8]
ATATGTACGTTAGGGTCATTCAGAAAGTAGGGAA | 2.98 | 3.78 | 2.71 | 2.3 | 4.98 | 3.78 | 2.87 | 3.98
CTATGTAGGTTAAGCGGGTCATTCAGTTTGAAAG | 2.58 | 2.62 | 1.94 | 1.29 | 3.17 | 2.56 | 0.448 | 3.14
CCTACTGGGCCGAGGTCATTGATCAGTCAAAGCA | 3.3 | 4.27 | 3.11 | 1.96 | 4.68 | 3.52 | 2.67 | 4.32
GCTGCTAGGTCAGGTTGGTCAACTAACGGGTACG | 2.85 | 2.92 | 3.89 | 0.438 | 1.17 | 1.91 | 0.472 | 0.97
ACCAGCAGGCCAAGGGTCACTCAAGATTAGTCCG | 3.61 | 4.08 | 3.49 | 0.237 | 4.04 | 2.63 | 0.148 | 1.1
CCGAGTAGGTTACGAGGGGGAATTCAGTGCGAAT | 0.662 | 1.53 | 1.1 | 0.572 | 1.09 | 1.79 | 0.0868 | 0.419
CGAACTCGGTCAAAGGACAGTGAAAGGCGACGTA | 1.9 | 2.15 | 2.76 | 0.447 | 0.907 | 0.713 | -0.276 | -0.121
AGAATGAGGTTACCAAAGATCAGTGAAACGCTTG | 0.66 | 2.09 | 1.51 | 1.14 | 2.67 | 2.65 | 0.639 | 0.206
TAGCCTAGGACATGCGGGCCAGTATAGTGTCGGC | -0.329 | -0.38 | 0.0739 | -1.32 | -0.25 | 0.348 | -0.342 | -1.08
AGTGAAAGTTCAGGACGAGGTAACGTAAAGCACG | 3.13 | 4.55 | 4.38 | 2.84 | 2.54 | 3.93 | 1.95 | 2.34
CTATGCAGGTTAAGGGGGTCATTCAGTTTGAAAG | 3.8 | 5.13 | 4.11 | 2.38 | 6.2 | 3.91 | 2.28 | 5.99
CAGACTAGGTCAAAGGTCAAAGTCGAGCCAACCA | 5.25 | 8.9 | 7.48 | 3.08 | 10.3 | 4.68 | 1.38 | 3.17
CGAACTAGGTCACCCGGACAGTGAAGAGGTTGGA | 3.23 | 4.48 | 5.44 | 1.27 | 2.93 | 2.98 | 1.47 | 1.13
TCGAGTATGTTACGGGGGCATTCAGGGATGAAGA | 1.62 | 2.19 | 1.29 | 2.11 | 1.67 | 3.98 | 1.12 | 3.01
ATCGAAAGGTCGTGAGGTGAGTTTACAGAAAGGC | 3.38 | 4.69 | 4.07 | 2.26 | 5.37 | 3.57 | 1.5 | 3.12
CCGAGTAGGTTACGAGCGGGCATTCAGTGCGAAT | 0.628 | 0.683 | 0.688 | 0.309 | 0.313 | 1.23 | -0.803 | -0.206
ATATGTAGGTTAGGGTAATTCAGAAAGTAGGGAA | 1.35 | 1.05 | 0.966 | 0.835 | 1.16 | 1.72 | 1.34 | 1.11
ACTTACGGGTCAACGGGGTTATAGCACGCGTATA | 3.81 | 5.9 | 5.07 | 2.6 | 6.78 | 4.23 | 1.08 | 3.81
CGGACTAGGTCACCAGGACAGTGAAGAGGTTGGA | 3.18 | 4.13 | 5.61 | 1 | 3.39 | 3.14 | 2.14 | 0.337
